Where “and” joins values, the source holds several entries; their conditions need not be identical. Equal entries are not always repeated. The whole screen tested about 5,500 compounds, of which about 2,000 (36%) were called active. Roughly 18% stayed inconclusive and do not appear here. No stated cut-off is given here; in the data, active means normalized growth mostly below about 0.91 (no sharp cut-off); inconclusive means no clear call, values can overlap the other calls; inactive means mostly above about 0.92. The list shows a part of the results.
Assay: chemical genetic growth profiling, strain panel (AID 1159580);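 further: tested at 20 µM; growth read once vehicle control cultures reached saturation at 30 °C; 1 = growth at the plate median or of vehicle wells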
Conditions: S. cerevisiae deletion strains, growth OD

Measured: normalized growth

Cc1nnc(NS(=O)(=O)c2ccc(N)cc2)s1
inactive: locus YAL021C, strain ccr4, stronger effect = lower value 0.982 | locus YAL026C, strain drs2, stronger effect = lower value 1.01 | locus YAL030W, strain snc1, stronger effect = lower value 0.986 | locus YBL061C, strain skt5, stronger effect = lower value 0.989 | locus YBR009C, strain hhf1, stronger effect = lower value 1.01 | locus YBR021W, strain FUR4, stronger effect = lower value 1.02 | locus YBR023C, strain chs3, stronger effect = lower value 1.02 | locus YBR171W, strain sec66, stronger effect = lower value 1 | locus YBR229C, strain ROT2, stronger effect = lower value 1 | locus YBR231C, strain swc5, stronger effect = lower value 0.99 | locus YBR279W, strain paf1, stronger effect = lower value 1 | locus YCL011C, strain gbp2, stronger effect = lower value 1.02 | locus YCL016C, strain dcc1, stronger effect = lower value 1 | locus YCL029C, strain bik1, stronger effect = lower value 0.992 | locus YCL061C, strain MRC1, stronger effect = lower value 1.01 | locus YCL069W, strain vba3, stronger effect = lower value 0.997 | locus YCR088W, strain abp1, stronger effect = lower value 1 | locus YDL005C, strain med2, stronger effect = lower value 1.02 | locus YDL035C, strain GPR1, stronger effect = lower value 1.02 | locus YDL040C, strain nat1, stronger effect = lower value 1.01 | locus YDL074C, strain BRE1, stronger effect = lower value 1.05 | locus YDL101C, strain DUN1, stronger effect = lower value 1 | locus YDL134C, strain PPH21, stronger effect = lower value 1.02 | locus YDL185W, strain tfp1, stronger effect = lower value 1 | locus YDL192W, strain arf1, stronger effect = lower value 1.01 | locus YDR001C, strain nth1, stronger effect = lower value 1.01 | locus YDR069C, strain doa4, stronger effect = lower value 0.992 | locus YDR101C, strain arx1, stronger effect = lower value 0.995 | locus YDR137W, strain rgp1, stronger effect = lower value 1.01 | locus YDR159W, strain sac3, stronger effect = lower value 0.979 | locus YDR162C, strain NBP2, stronger effect = lower value 1.03 | locus YDR195W, strain ref2 0.947 | locus YDR297W, strain sur2, stronger effect = lower value 1 | locus YDR318W, strain mcm21, stronger effect = lower value 1.02 | locus YDR334W, strain swr1, stronger effect = lower value 0.987 | locus YDR335W, strain msn5, stronger effect = lower value 0.999 | locus YDR388W, stronger effect = lower value 0.993 | locus YDR392W, strain spt3, stronger effect = lower value 1.04 | locus YDR502C, strain sam2, stronger effect = lower value 1.02 | locus YEL003W, strain gim4, stronger effect = lower value 1 | locus YEL037C, strain rad23, stronger effect = lower value 0.972 | locus YEL061C, strain CIN8 (second series), stronger effect = lower value 1.01 | locus YEL061C, strain CIN8, stronger effect = lower value 1.01 | locus YER015W, strain faa2, stronger effect = lower value 1 | locus YER016W, strain bim1, stronger effect = lower value 0.994 | locus YER110C, stronger effect = lower value 0.984 | locus YER111C, strain swi4, stronger effect = lower value 0.999 | locus YER155C, strain BEM2 (second series), stronger effect = lower value 0.99 | locus YER155C, strain BEM2, stronger effect = lower value 1 | locus YER167W, strain BCK2, stronger effect = lower value 1.01 | locus YFR010W, strain ubp6, stronger effect = lower value 1 | locus YGL078C, strain dbp3, stronger effect = lower value 1 | locus YGL086W, strain mad1, stronger effect = lower value 1 | locus YGL167C, strain pmr1, stronger effect = lower value 1 | locus YGL173C, strain kem1, stronger effect = lower value 0.985 | locus YGL227W, strain vid30, stronger effect = lower value 1.01 | locus YGL240W, strain doc1, stronger effect = lower value 1.02 | locus YGL248W, strain PDE1, stronger effect = lower value 1 | locus YGL253W, strain hxk2, stronger effect = lower value 1.01 | locus YGR135W, strain pre9, stronger effect = lower value 1 | locus YGR252W, strain gcn5, stronger effect = lower value 1.13 | locus YHR013C, strain ard1, stronger effect = lower value 0.998 | locus YHR027C, strain rpn1, stronger effect = lower value 1 | locus YHR030C, strain SLT2, stronger effect = lower value 1.01 and 0.969 | locus YHR079C, strain IRE1 (second series), stronger effect = lower value 0.96 | locus YHR079C, strain IRE1, stronger effect = lower value 0.971 | locus YHR094C, strain hxt1, stronger effect = lower value 0.981 | locus YHR129C, strain ARP1, stronger effect = lower value 1 | locus YHR142W, strain chs7, stronger effect = lower value 1.02 | locus YHR200W, strain rpn10, stronger effect = lower value 1.01 | locus YIL066C, strain RNR3, stronger effect = lower value 0.992 | locus YIL073C, strain SPO22, stronger effect = lower value 1.06 | locus YIL125W, strain kgd1, stronger effect = lower value 1.01 | locus YIR030C, strain dcg1, stronger effect = lower value 0.991 | locus YJL092W, strain hpr5, stronger effect = lower value 1 | locus YJL095W, strain BCK1 (second series), stronger effect = lower value 0.988 | locus YJL095W, strain BCK1, stronger effect = lower value 1.02 and 0.974 | locus YJL115W, strain asf1, stronger effect = lower value 1.01 | locus YJL129C, strain trk1, stronger effect = lower value 0.997 | locus YJL134W, strain LCB3, stronger effect = lower value 1.01 | locus YJL154C, strain vps35, stronger effect = lower value 1.01 | locus YJL164C, strain tpk1, stronger effect = lower value 1.01 | locus YJL166W, strain qcr8, stronger effect = lower value 1 | locus YJL168C, strain set2, stronger effect = lower value 0.988 | locus YJL187C, strain SWE1 (second series), stronger effect = lower value 1.01 | locus YJL187C, strain SWE1, stronger effect = lower value 1 | locus YJR043C, strain POL32, stronger effect = lower value 1.03 | locus YJR066W, strain TOR1, stronger effect = lower value 0.925 | locus YJR075W, strain HOC1, stronger effect = lower value 1.01
